Pf growth 48h: Primary qHTS for delayed death inhibitors of the malarial parasite plastid, 48 hour incubation | 310,000 compounds, 5.9% hits | P. falciparum luciferase growth in erythrocytes, 48 h | Potency, µM (doses to about 28.7 µM), most hits filed as inhibitors
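In quantitative HTS format, infected erythrocytes bearing luciferase-reporter parasites were treated for a single generation at 37 C. Luminescence after adding detection reagent served as the growth measure.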
Pf growth 96h: Primary qHTS for delayed death inhibitors of the malarial parasite plastid, 96 hour incubation; AID 504834, 2011; P. falciparum luciferase reporter growth, 96 h; Potency, µM (titrated, usually from 28.7 µM), usual class: inhibitors; 320,000 compounds, 6.9% hits
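Plates of compound plus infected erythrocytes (2% hematocrit, 0.05% parasitemia final) incubate 96 hours, 37 C, 5% CO2. Detection reagent added; reduced luminescence from the parasites' luciferase reporter flags inhibition.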
HCMV inh: qHTS Assay for inhibitors of the human cytomegalovirus (HCMV); 410,000 compounds, 4.5% hits; AID 1259415, 2018; HFF cells, HCMV-luciferase reporter, 72 h; hits give low values; activity change, negative = inhibition, % at 57.5 µM; in the data active means activity change below about -60%; inconclusive means no clear call, values can overlap the other calls; inactive means above about -39%
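Compounds were evaluated in HFFs infected with an HCMV luciferase reporter virus (MOI 1 PFU/cell). Luciferase in lysates collected 72 h post infection served as the replication measure.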
Sm TGR inh: qHTS Assay for the Inhibitors of Schistosoma Mansoni Peroxiredoxins. Schistosoma mansoni thioredoxin glutathione reductase (TGR), Q962Y6. purified TGR, DTNB reduction, TNB absorbance 405 nm. Potency, µM (titrated, usually from 114 µM), usual class: inhibitors. 360,000 compounds, 3% hits; further: nearly all actives have a fitted effect of over 60% in size
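TGR 20 nM + NADPH 100 uM (dispensed conc.), cpd preinc 15 min RT; start with NADPH (500 uM addition) then DTNB (15 mM addition). Kinetic TNB absorbance, 405 nm filter. Four-parameter Hill fit across titration.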
FBPA Giardia inh: qHTS Assay for Inhibitors of Fructose-1,6-bisphosphate Aldolase from Giardia Lamblia; purified Giardia FBPA; Potency, µM (top dose mostly 59.6 µM), most hits filed as inhibitors; 290,000 compounds, 0.71% hits; further: nearly all actives have a fitted effect of over 55% in size
Target sequence (A8B2U2 whole entry, looked up): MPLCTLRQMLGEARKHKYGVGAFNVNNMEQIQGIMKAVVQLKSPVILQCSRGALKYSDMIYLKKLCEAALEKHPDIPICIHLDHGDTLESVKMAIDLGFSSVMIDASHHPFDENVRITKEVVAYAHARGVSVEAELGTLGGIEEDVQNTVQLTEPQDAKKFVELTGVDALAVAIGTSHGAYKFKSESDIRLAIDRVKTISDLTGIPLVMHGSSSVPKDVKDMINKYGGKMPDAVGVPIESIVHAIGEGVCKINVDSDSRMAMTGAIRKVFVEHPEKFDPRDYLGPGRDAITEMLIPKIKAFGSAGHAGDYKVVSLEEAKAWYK
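40 nM FBPA preincubated 10 min at RT with compound (up to 57.5 uM final), then substrate plus GAPDH/TPI/NAD/arsenate coupling and diaphorase/resazurin added. Fluorescence read after 20 min at RT, 525/598 nm.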
A number is an active result; n = inactive; u = inconclusive; x = no result shown; [ ] = remark or other dose. Most compounds without a hit are left out; they make up all but 14% or so of the library. Unless noted, the call rests on the fitted dose curve; in most records, active means well fitted curve in the direction sought with a large enough effect; inconclusive means small, poorly fitted or top-dose-only effect, or another doubt; inactive means no such curve, though single readings can be large; an effect the other way counts as inactive or inconclusive.

SMILES	Pf growth 48h	Pf growth 96h	HCMV inh	Sm TGR inh	FBPA Giardia inh
O=C(Cc1ccccc1)OC(COCc1ccccc1)CN1CCOCC1 (centres undefined)	n	n	-88	n	n
CO/N=C(/C(=O)N[C@@H]1C(=O)N2C(C(=O)O)=CCS[C@H]12)c1csc(N)n1	n	n	x	x	x
Cc1ccccc1C(=O)N1CCC(C(=O)N(CC(C)C)c2c(N)n(Cc3ccccc3)c(=O)[nH]c2=O)CC1	u	n	n	n	x
Cc1ccccc1NS(=O)(=O)c1ccc2[nH]c(=O)[nH]c2c1	n	n	n	x	n
CCOc1ccc(CN(C)C(=O)CN2C(=O)NC(c3ccccc3)(c3ccccc3)C2=O)cc1	13.1µM	u	u	n	x
COc1ccccc1Cn1c(=S)[nH]c2ccc(F)cc2c1=O	n	u	n	n	n
CC(=O)c1cccc(-c2ccnc3c2CC(C(=O)Nc2cccc(NS(C)(=O)=O)c2)O3)c1 (centres undefined)	x	x	n	x	x
Cc1c(Cl)cccc1NC(=O)CN1C(=O)CSc2ncccc21	x	u	x	n	n
Cc1ccc(SCc2cc(=O)[nH]c(/N=C(\N)Nc3ccccc3Sc3ccccc3)n2)cc1	u	10µM	-94	n	n
CN1C(=O)C2C[C@@]3(Br)c4ccccc4N(OOSc4ccccc4)[C@H]3N2C(=O)[C@@H]1Cc1ccccc1 (some centres undefined)	x	x	-71	x	x
CCCCN(C)CCCNC(=O)Cn1ncc2c3ccccc3n(Cc3cc(C)ccc3C)c2c1=O	x	x	-99.3	n	x
CC(C)c1ccc(CNc2cc(N3CCCC3)ccc2[N+](=O)[O-])cc1	n	u	n	n	n
O=c1oc2ccccc2c(O)c1CN1CCCCC1	n	15µM	n	n	n
CCCC1=Nc2cc(C(=O)N3CCC(C(N)=O)CC3)ccc2Sc2ccccc21	u	u	n	n	n
CCOc1ccc(N(C)C(=O)c2oc(=O)c3ccccc3c2-c2ccccc2)cc1	x	x	n	n	x
CCC(C)NC(=O)C(Cc1ccccc1)NS(=O)(=O)c1ccc2c(c1)CCC(=O)N2 (centres undefined)	u	u	n	n	x
O=C(c1cc(C(=O)N2CCOCC2)c2nc3ccccc3n2c1)c1ccccc1O	u	u	n	n	n
COc1ccc(NC(=S)N2CCCN(Cc3cc(C)ccc3C)C2)cc1	10µM	u	n	n	n
CC(=O)OC[C@@H]1O[C@H](C/C=N\O[C@@H](C)CN2CCCCc3nc(C)c(C)cc32)C=C[C@@H]1OC(C)=O	x	x	x	x	n[12.9 µM]
CC(C)CC(NC(=O)c1cccs1)c1nnc(SCc2ccc(Cl)c(Cl)c2)n1C (centres undefined)	11.7µM	u	u	n	n
CCCS(=O)(=O)NC(=O)C1(C)CCCN(C(=O)c2ccc(C#N)cc2)C1 (centres undefined)	x	x	n	x	x
Cc1cccc(-n2c(=O)c3c(c4cc(C)ccc4n3C)n(CC(=O)N3CCCC3)c2=O)c1	x	x	n	n	x
C=CCNC(=S)NNC(=O)C(CC(C)C)CC(C)O (centres undefined)	n	n	n	n	n
COc1ccc(C)c2sc(N(Cc3cccnc3)C(=O)c3cccs3)nc12	x	x	n	n	x
O=C1NCCN(Cc2c(F)cccc2Cl)C1CC(=O)N1CCCO1 (centres undefined)	n	u	n	28.2µM	n
SMILES	Pf growth 48h	Pf growth 96h	HCMV inh	Sm TGR inh	FBPA Giardia inh
Cc1cc(=O)n2ccsc2n1	n	13µM	n	n	n
CCOc1[nH]n(-c2ccccc2)c(=O)c1C=Nc1ccccc1	n	3.7µM	u	n	n
COCOc1cc(O)c2c(=O)c(OCOC)c(-c3ccc(OCOC)c(OCOC)c3)oc2c1	x	x	-71	x	x
CCN(Cc1ccccc1)C(=O)c1cccc(S(=O)(=O)N2CCN(Cc3ccccc3)CC2)c1	n	n	u	n	x
CC[C@@]1(c2ccccc2)C(=O)N(C(=O)OC)N1C(=O)OC	n	n	n	2µM	n
O=C(OCC(=O)N(C1CCCCC1)C1CCCCC1)c1ccccc1O	u	u	n	n	n
COc1ccc(CCC(=O)Nc2cc(S(=O)(=O)N3CCCCC3)ccc2N(C)C)cc1	10µM	u	n	n	x
COc1cccc(NC(=O)N(C)C[C@H]2OCc3ccccc3-c3c(n(C)c4ccccc34)C(=O)N([C@H](C)CO)C[C@H]2C)c1	x	x	n	x	x
O=C(NC1CCCCC1)C(c1ccc(Cl)cc1)N(C(=O)c1cnccn1)c1ccc2c(c1)OCO2 (centres undefined)	10µM	n	n	n	n
CC(C)OC(=O)CCC1(C(=O)O)CCC(=O)NC1 (centres undefined)	1.3µM	x	n	n	n
O=C(Nc1ccccc1)Nc1nnc(Cc2ccc(F)cc2)s1	u	8.3µM	n	n	n
CC(C)(C)NCC(O)c1cc(Cl)c(N)c(C(F)(F)F)c1 (centres undefined)	13µM	8.5µM	x	x	x
COCCCN(C(=O)Nc1ccc(C)c(C)c1)C(C)c1ccccn1 (centres undefined)	x	13µM	n	n	n
CC(C)(CNc1ccc(C(F)(F)F)cc1[N+](=O)[O-])N1CCOCC1	9.3µM	5.9µM	-66	n	x
CCOC(=O)N1CCN(C(=O)CN(Cc2ccc(Cl)cc2)S(C)(=O)=O)CC1	n	n	n	n	n
CCCCCCCCCCC[C@@H](C[C@@H]1OC(=O)[C@H]1CCCCCC)OC(=O)[C@H](CC(C)C)NC=O	x	x	n	n	n
CC(=O)Nc1ccc(S(=O)(=O)N2CCC3(CC2)CC(=O)c2ccccc2O3)cc1	n	u	n	n	x
Cc1cc(O)c(C(=O)/C=C/c2ccc(Cl)cc2)c(=O)o1	u	u	n	25µM	n
CCOC(=O)C1CCCN(C(=S)Nc2ccc(F)cc2)C1 (centres undefined)	n	n	n	n	n
O=C(Nc1ccc(CN2CCOCC2)cc1)c1ccc(-c2cc(Cl)ccc2Cl)o1	1.9µM	u	u	n	n
CC(C)(C)Cc1nc2ccccc2n1CCc1ccccc1	x	n	n	n	n
O=C(c1ccco1)N1CCN(c2ncnc3c2[nH]c2ccc(Cl)cc23)CC1	u	u	x	50µM	n
CC(=O)N1CCc2c(sc3c2c(=O)n(Cc2ccccc2)c(=O)n3Cc2ccccc2Cl)C1	x	x	n	n	x
CC(C)Oc1ccc(S(=O)(=O)N2CCCCC2)cc1NC(=O)CN1CCCC1c1cccs1 (centres undefined)	4.1µM	4.1µM	u	n	x
Cc1cc(Br)ccc1NC(=O)CSCc1c(C)noc1C	x	x	n	x	x
COc1cc(/C=C2\N=C(C)OC2=O)cc(Cl)c1OC(C)=O	n	n	n	10µM	n
